Sampled rows, rich in hits. Any-hit rate of the full collection: about 19%.
ELG1 DNA repair: inhibitors of ELG1-dependent DNA repair in HEK293T cells; HEK293T ELG1-luciferase reporter, luminescence, 16 h; DNA damage induced by 5-fluorouridine; Potency, µM (highest dose often 46.1 µM), for the others: at the top dose activity change, negative = inhibition, most hits filed as inhibitors; 330,000 tested, 2.3% active; further: potency means the concentration at half of the fitted maximal effect; nearly all actives have a fitted effect of over 55% in size
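Overnight (16 hr) co-exposure of 2,000 cells/well to 5-fluorouridine and compound at 37 °C preceded detection. Luciferase was quantified via ONE-Glo luminescence; loss of signal denotes inhibition.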
HT1080-NT tox: kills 2HG-producing HT-1080-NT fibrosarcoma cells. HT-1080-NT fibrosarcoma viability, CellTiter-Glo ATP luminescence, 48 h. 360,000 tested, 1.6% active. Potency, µM (doses to about 46.1 µM), for the others: at the highest dose activity, negative = less viability, hits mostly cytotoxic;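 further: NT is the 2HG producing partner of a matched IDH1 knockdown line; potency means the concentration at half of the fitted maximal effect; 0% = DMSO-treated cells and -100% = media-only wells without cells; nearly all actives have a fitted effect of over 55% in size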
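750 cells/well, RPMI + 5% FBS; 2 h settle, compound pin-transfer, 48 h at 37 degrees C. CellTiter-Glo 10 min RT, luminescence. Normalized to DMSO and media-only wells.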
DT40 TDP1 no CPT: qHTS for Inhibitors of human tyrosyl-DNA phosphodiesterase 1 (TDP1): qHTS in cells in absence of CPT; DT40 Tdp1-/- hTDP1 cells, no CPT, ATP luminescence, 48 h; Potency, µM (top dose mostly 46.2 µM), without a hit: at the highest dose activity change, negative = growth inhibition, actives largely listed as inhibitors; 420,000 tested, 15% active; further: potency means the concentration at half of the fitted maximal effect; nearly all actives have a fitted effect of over 55% in size
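Seeded 400 DT40-hTDP1 cells/well (vehicle DMSO, no 20 nM CPT); pinned compounds; ≥48 hr at 37 °C; CellTiter-Glo luminescence as viability measure.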
IL-1B inflam inh: blocks inflammasome-driven IL-1 beta release. THP-1 LPS/ATP IL-1B secretion, AlphaLISA, 16 h; stronger effect = lower value. 360,000 tested, 4.7% active. activity change, % at 57.5 µM; in the data active means activity change below about -50%; inconclusive means mostly about -30% to -49%
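THP-1 cells pretreated 1 hr with compounds (up to 57.5 uM final), then stimulated with LPS (250 ng/mL final) plus ATP (1.25 mM final); secreted IL-1B measured by AlphaLISA after 16 hr, decreased signal indicating inhibition.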
HT1080 IDH1KD tx: HT-1080 IDH1 knockdown cell toxicity (counter line). HT-1080 IDH1 knockdown viability, ATP luminescence, 48 h. Potency, µM (highest dose often 46.1 µM), inactives show at the top dose activity, negative = toxicity, most hits filed as cytotoxic. 360,000 tested, 2% active;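 further: potency means the concentration at half of the fitted maximal effect; 0% = DMSO wells and -100% = cell-free medium wells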
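In this qHTS, HT-1080 cells depleted of IDH1 are exposed for 48 h at 37 °C to compound titrations. Toxicity is scored from CellTiter-Glo luminescence, with DMSO as full viability and medium alone as none.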
DT40 TDP1 CPT: growth inhibition of DT40 Tdp1-/-;hTDP1 cells with camptothecin (screen for TDP1 inhibitors); chicken DT40 Tdp1-/-;hTDP1 cells + 20 nM CPT, ATP luminescence, 48 h; Potency, µM (series often up to 46.2 µM), for the others: top-dose activity change, negative = growth inhibition, hits mostly inhibitors; 420,000 tested, 12% active; AID 686979; further: potency means the concentration at half of the fitted maximal effect; nearly all actives have a fitted effect of over 55% in size
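Cell growth measured by CellTiter-Glo luminescence after a minimum 48 h, 37 C compound exposure with 20 nM CPT in Tdp1-knockout DT40 cells stably expressing hTDP1, seeded 400/well; qHTS titration format.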
An asterisk follows results filed as active; ? = inconclusive; / = no result given; [ ] = another dose, or the depositor's remark. Unless noted, the call rests on the fitted dose curve; in most records, active means well fitted curve in the direction sought with a large enough effect; inconclusive means small, poorly fitted or top-dose-only effect, or another doubt; inactive means no such curve, though single readings can be large; an effect the other way counts as inactive or inconclusive. Unless noted, on the % scale 0 is the no-effect control and ±100 the full control effect.

SMILES | ELG1 DNA repair | HT1080-NT tox | DT40 TDP1 no CPT | IL-1B inflam inh | HT1080 IDH1KD tx | DT40 TDP1 CPT
Cc1ccc(C)c(Cn2c3ccccc3c3cnn(CC(=O)NCC(C)c4ccccc4)c(=O)c32)c1 (stereo unspecified) | / | / | 23.1µM* | / | / | 13µM*
N=c1ncn(Cc2ccccc2)c2nc(SCCOc3ccccc3)[nH]c12 | 3.5% | 8.4% | -21.9% | 26.6 | 14.0% | -11.3%
Oc1cccc2c(CC(O)c3c[nH]c4ccccc34)ccnc12 (stereo unspecified) | / | / | 11.2µM* | / | / | ?
CCCSc1nc2c([nH]1)c(=O)n(C)c(=S)n2C | / | 12.1% | -15.7% | 1.6 | 12.1% | 5.0%
CCc1ccc(NC(=O)C2=CC(c3cccs3)=NS(=O)(=O)N2C)cc1 | 6.8% | -2.9% | 16.4µM* | -18.6 | -4.5% | ?
COc1ccc(C)c2sc(N(CCCN(C)C)C(=O)CS(=O)(=O)c3ccc(F)cc3)nc12 | 2.8% | 18.4µM* | -18.9% | ? | -24.0% | -50.2%
CCOC(=O)N1CCC(N(CCN(C)C)C(=S)Nc2ccc(F)c(Cl)c2)CC1 | ? | -4.4% | 8.0% | 5.0 | -1.6% | -2.8%
Cc1sc2ncn(CC(=O)N3CCN(c4cccc(Cl)c4)CC3)c(=O)c2c1S(=O)(=O)N1CCC(C)CC1 | / | / | 23.1µM* | / | / | ?
CCOc1ccccc1C(=O)N1CCCCC1CCN1CCOCC1 (stereo unspecified) | / | / | 7.6% | / | / | -7.3%
O=C(Nc1cccc(S(=O)(=O)c2cccc(NC(=O)C3CC3)c2)c1)C1CC1 | -16.0% | ? | 20.6µM* | -73.9* | ? | 20.6µM*
Cc1ccc(S(=O)(=O)N2CCc3cc4c(cc3C2C)OCCCO4)cc1 (stereo unspecified) | -29.8% | ? | ? | -14.2 | -6.7% | 18.4µM*
O=C(Nc1nc(-c2ccc([N+](=O)[O-])cc2)cs1)C1=COCCO1 | / | 8.8% | 9.2µM* | -8.3 | -1.0% | -24.5%
COc1ccc2oc(=O)c(-c3csc(Nc4cccc(O)c4)n3)cc2c1 | 25.9µM* | ? | 16.4µM* | -79.3* | ? | ?
COc1ccccc1CNC(=O)CCC(=O)N1Cc2cccc(OC)c2Oc2ncccc21 | 6.9% | 1.6% | -9.8% | 0.9 | 4.6% | 7.2%
COc1ccc(-c2nc(SCC(=O)NCCc3ccc(OC)c(OC)c3)n[nH]2)cc1 | / | / | -15.3% | / | / | -7.8%
COc1cccc(/C=C2/SC(=S)N(CCCC(=O)Nc3ccc(O)cc3)C2=O)c1 | -23.9% | ? | ? | -84.8* | ? | ?
Cc1c(C(=O)NCc2ccccc2Cl)sc2nc3n(c(=O)c12)CCCCC3 | / | / | 25.9µM* | / | / | ?
CCOC(=O)[C@@H](C)N(Cc1ccc(OC)cc1)S(=O)(=O)N(Cc1ccccc1)[C@H](C(=O)OC)C(C)C | 3.5% | -21.4% | -92.7% | 16.7 | -3.7% | ?
CC(C)C[C@H]1CN(CCCC[C@H]2CNC(=O)C(=O)N2CCc2ccccc2)C(=O)C(=O)N1CC1CCCCC1 | / | -6.5% | ? | -1.6 | 10.2% | ?
O=C(N/N=C/c1cccs1)c1cncc(Br)c1 | -16.6% | -8.7% | -5.0% | -13.6 | -13.0% | 5.3%
Cc1ccc(-c2cc(C(=O)NCCCN3CCOCC3)c3ccccc3n2)cc1 | 11.5% | -6.2% | ? | ? | 2.9% | -20.7%
Cc1nn(CC(=O)NCCc2ccc(Cl)cc2)c(=O)c2cc3cc(F)ccc3n12 | / | / | -0.9% | / | / | -3.9%
CCOc1ccc(-n2c(SCc3ccc(C#N)cc3)nnc2-c2cccnc2)cc1 | 3.5% | -19.6% | -18.8% | -21.0 | -11.7% | 3.2%
CCOc1ccc(CCN2C(=S)N([C@@H](Cc3ccc(O)cc3)CN3CCCC3CN3C(=S)NC[C@@H]3Cc3ccc(O)cc3)C[C@@H]2CC(C)C)cc1 (stereo partly specified) | / | -18.7% | ? | -69.4* | -28.7% | ?
CCCCn1c(Oc2ccc(C(=O)OC)cc2)nc2c1c(=O)n(C)c(=O)n2C | 20.6µM* | -10.8% | 11.2µM* | -73.0* | 5.3% | 16.4µM*
SMILES | ELG1 DNA repair | HT1080-NT tox | DT40 TDP1 no CPT | IL-1B inflam inh | HT1080 IDH1KD tx | DT40 TDP1 CPT
COc1ccc(CN(C(=O)c2ccccc2F)C2CCS(=O)(=O)C2)cc1 (stereo unspecified) | / | / | -11.1% | / | / | -2.5%
O=C(OCCc1cc2ccccc2c(=O)o1)c1ccc(C(F)(F)F)cc1 | 25.1% | 3.1% | -11.5% | 5.4 | 13.2% | -12.1%
COc1ccc(C(O)(CCN2CCCCC2)C2CCCCC2)cc1 (stereo unspecified) | -2.1% | -18.7% | 20.6µM* | -17.9 | -8.5% | ?
O=[N+]([O-])c1cc2ccccc2c(O)c1O | / | -4.5% | ? | 10.9 | -0.7% | 23.1µM*
CC(=O)Oc1ccc2nonc2c1OC(C)=O | / | / | 5.62µM* | / | / | 5.62µM*
COc1cc(CC(=O)OCC(=O)N(C)C2CCCCC2)cc(OC)c1OC | ? | -3.2% | 20.6µM* | 0.0 | -1.3% | ?
Cc1ccc(-c2nn(C)c(=O)c3ccccc23)cc1S(=O)(=O)N1CCCC1 | 19.2% | -2.4% | ? | 20.9 | -9.7% | 14.6µM*
COc1cccc(NC(=S)N(CCN(C)C)C(C)c2ccco2)c1 (stereo unspecified) | -18.0% | 4.4% | -17.7% | 0.0 | 10.0% | -1.7%
COc1ccc(CCC(=O)Nc2ccc(S(=O)(=O)Nc3nccc(C)n3)cc2)cc1 | 10.0% | 4.9% | -20.1% | 8.9 | 7.1% | -5.8%
COC(=O)c1cccc(NC(=O)CCNC(=O)c2ccco2)c1 | 0.9% | -4.5% | -29.6% | -100.8* | -8.5% | 10.3%
COc1ccccc1/C=N/OCc1ccc(C#N)cc1 | 12.3% | 17.2% | -24.8% | ? | 24.0% | 8.6%
CCOC(=O)c1sc(NC(=O)c2cccc(S(=O)(=O)N3CCc4ccccc43)c2)c(C#N)c1C | ? | ? | 2.91µM* | 35.6 | ? | 5.8µM*
O=C(c1cnn(-c2nccc(-c3ccccc3F)n2)c1C1CC1)N1CCN(CCO)CC1 | / | / | -9.6% | / | / | 18.9%[9.04 µM]
O=c1c(-c2ccc(F)cc2)nc2cnc(N3CCOCC3)nc2n1Cc1ccc(F)cc1 | / | / | 1.8% | / | / | 10.6%

Screens as filed in PubChem.
